# According to PubChem BioAssay AID602250 (The Scripps Research Institute Molecular Screening Center, 2012):
# The campaign covered roughly 360,000 compounds. About 2,200 (0.61%) were called active.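 How the source made its calls: active means inhibition above a per-plate cutoff, the plate's mean sample inhibition plus 3 SD (cut at about 24% in these data); inactive means the rest.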 Only a selection was taken, and actives are over-represented in it overall.
# Experiment: calcium signal blockers in parental CHO-K1 cells – cell-based, Fluo-8 calcium fluorescence, full deck, 1536-well, counter-screen for M1 antagonist project, primary screen (AID 602250);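 further: 0% = DMSO plus EC80 ATP and 100% = DMSO alone without ATP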
# Settings: ATP-induced calcium, Fluo-8 fluorescence, at 3 µM, active compounds read high
row,SMILES,inhibition
1,CCOC(=O)C1(CCOC)CCN(Cc2cc3ccccc3s2)CC1,-9.7% (inactive)
2,CC1=C(C(=O)NC2CC(C)(C)Cc3c2cnn3-c2ccc(C)cc2)OCCO1 (centres undefined),-1.6% (inactive)
3,N#CC1(Nc2ccc(-c3ccc(Cl)cc3)cc2)CCCC1,-8.66% (inactive)
4,CC(OC(=O)CCC(=O)c1ccccc1)C(=O)Nc1ccc(F)cc1 (centres undefined),1.59% (inactive)
5,O=C(Nc1ccccc1)c1ccc2nsnc2c1,29.9% (active)
6,O=C(Nc1ccccc1C(=O)NCC1CCCO1)c1ccccc1F (centres undefined),-7.11% (inactive)
7,O=C(CSc1nnnn1-c1ccc2c(c1)CCC2)Nc1ccc2c(c1)OCCO2,16.9% (inactive)
8,CCN1/C(=C\c2ccc3ccccc3[n+]2CC)Sc2cc(C)ccc21,47.2% (active)
9,COc1ccc(NS(=O)(=O)c2ccc(Oc3c(C#N)cccc3C#N)cc2)cc1,49.1% (active)
10,C=CCO/N=C(\C)c1c(O)c(C)c(-c2ccccc2)n(-c2ccccc2)c1=O,28% (active)
11,Cn1c(SCC(=O)N2CCCCC2)nc2c(c1=O)SCC2,8.86% (inactive)
12,COc1ccc(Nc2oc(-c3ccccc3Cl)nc2C#N)cc1,-14.3% (inactive)
13,COc1ccc(C(=O)NCCCN2CCOCC2)cc1Br,8.25% (inactive)
14,CC(=O)c1cccc(NC(=O)[C@@H](NC(N)=O)C(C)C)c1,-2.68% (inactive)
15,Cc1ccc([C@H]2N[C@]3(CCCN(CC4CCCCC4)C3=O)[C@H]3C(=O)N(Cc4ccccc4)C(=O)[C@@H]23)cc1,-0.53% (inactive)
16,CN1OC[C@@H]2CN(C(=O)c3cccc4ccccc34)[C@H](c3ccc(N4CCCCC4)cc3)C[C@@H]21,16.5% (inactive)
17,CCN(C(=O)COC(=O)c1c(NC(C)=O)sc(C)c1C)C1CCS(=O)(=O)C1 (centres undefined),-7.84% (inactive)
18,O=C(N[C@H]1C/C=C\C(c2ccc(F)cc2)N(Cc2ccccc2)C(=O)C1)OCC1c2ccccc2-c2ccccc21 (some centres undefined),-13% (inactive)
19,Cc1cc(C)n2c(Nc3c(C)cccc3C)c(CCc3ccccc3)nc2n1,2.51% (inactive)
20,Nc1nonc1-c1nc2ccccc2n1Cc1ccc(F)cc1,24.1% (active)
21,O=C(NCCN1CCOCC1)[C@H](Cc1ccccc1)N1C(=O)c2ccccc2C1=O,-4.92% (inactive)
22,Cc1cc(OCC(=O)Nc2c(C)n(C)n(-c3ccccc3)c2=O)ccc1[N+](=O)[O-],-14.3% (inactive)
23,Cc1nn(-c2ccc(F)cc2)c(Cl)c1/C=C(/CCC(=O)O)c1nc2ccccc2s1,-3.61% (inactive)
24,COc1ccc(C(=O)N2CCCC(C(=O)c3ccccc3OC)C2)cc1OC (centres undefined),36.9% (active)

row,SMILES,inhibition
1,C=CCC1(CC=C)CCCN1C(=O)c1cc(COc2ccc(-n3cncn3)cc2)on1,31.3% (active)
2,COC(=O)C1=C(C(=O)OC)C2(OC1c1ccc(Br)cc1)C(=O)c1ccccc1C2=O (centres undefined),-3.96% (inactive)
3,COc1ccc(O)c(C=Nc2cc(C)on2)c1,-9.65% (inactive)
4,Cc1ccc(NC(=O)c2sccc2C)cc1[N+](=O)[O-],-7.01% (inactive)
5,O=C(Cc1ccc(S(=O)(=O)N2CCOCC2)s1)N1CCN(c2ccc(C(F)(F)F)cc2[N+](=O)[O-])CC1,5.21% (inactive)
6,C=CCSc1nsc(NC(=O)Nc2cccc(C(C)=O)c2)n1,24.7% (active)
7,O=C(COc1ncnc2c(Cl)cc(Cl)cc12)N1CCN(S(=O)(=O)c2ccccc2)CC1,-14% (inactive)
8,Cc1scc(C(=O)NNC(=S)NCc2ccccc2)c1C,-15.3% (inactive)
9,N#Cc1c(NCCO)ccc([N+](=O)[O-])c1NCCO,-7.72% (inactive)
10,CC1CCCN(CC(O)COc2ccc3c(c2)OCO3)C1 (centres undefined),-7.13% (inactive)
11,O=C(O)c1ccccc1-c1ccccc1C(=O)Nc1nccs1,-12.8% (inactive)
12,CCC(C)(C)NC(=O)C(c1ccc(O)cc1)N(C(=O)Cn1nnc2ccccc21)c1ccc(NC(C)=O)cc1 (centres undefined),-17.9% (inactive)
13,OC(CN=c1sc2ccccc2n1CC(O)COc1ccccc1)COc1ccccc1 (centres undefined),62.5% (active)
14,CCc1ccccc1N(CC(=O)NCC1CCCO1)C(=O)CCC(=O)Nc1nccs1 (centres undefined),-0.55% (inactive)
15,Cc1c(Cl)cccc1NC(=O)NCc1ccc(C)n1C,3.33% (inactive)
16,Cc1ccc(C(=O)Nc2ccn(C)n2)cc1,-13.4% (inactive)
17,CCC(=O)N1c2ccc(S(=O)(=O)NCc3ccco3)cc2CC1C (centres undefined),-18.4% (inactive)
18,CC(C)(C)n1nc2c(c1NC(=O)c1cc3ccccc3o1)CSC2,-14.9% (inactive)
19,CCN1CCN(C2CCCCC2NS(=O)(=O)c2ccc(Cl)cc2)CC1 (centres undefined),-7.77% (inactive)
20,CCOC1CCCCC1NS(=O)(=O)c1ccc(Cl)cc1 (centres undefined),38.7% (active)
21,O/N=C(\C[n+]1ccccc1)c1ccc(Br)cc1,-7.88% (inactive)
22,Cc1ccccc1N(C(=O)Cc1cccs1)C(C(=O)NC1CCCCC1)c1cn(C)nc1C (centres undefined),-4.07% (inactive)
23,Cc1cccc(C)c1Nc1nnc(SCC(=O)NCCCN2CCCC2=O)s1,-7.35% (inactive)
24,CCCNC(=O)c1cc2c(c(-c3cccc(-c4ccc(C#N)cc4)c3)n1)[C@@H](CCO)N(C(=O)CC)C2,25.5% (active)

row,SMILES,inhibition
1,NC1=NC2(CCCCC2)N(c2ccc(F)cc2F)C(N)=N1,13.8% (inactive)
2,COc1cccc(N2CCN(C(=O)C3CCCN(S(=O)(=O)c4cnc[nH]4)C3)CC2)c1 (centres undefined),2.59% (inactive)
3,O=C(NN1C(=O)C2CCCCC2C1=O)c1ccco1 (centres undefined),-4.97% (inactive)
4,O=C(CSc1nnc2ccc(-c3ccncc3)nn12)N1CCCCC1,-8.71% (inactive)
5,O=C(Nc1ccccc1)Nc1nnc(COc2ccccc2F)s1,7.01% (inactive)
6,Cc1ccc(SCCN2C(=O)NC(C)(C)C2=O)cc1,-11.7% (inactive)
7,O=S(=O)(Nc1ccccc1)c1ccc(NS(=O)(=O)c2cccs2)cc1,-3.36% (inactive)
8,O=C(COc1ccccc1)N1CCN=C1SCc1cccc(F)c1,-5.27% (inactive)
9,COc1ccc(C2(CNC(=O)Cc3ccc(OC)c(OC)c3)CCCC2)cc1,0.54% (inactive)
10,O=c1[nH]c(=O)n(Cc2ccco2)c2c1C(C(F)(F)F)(C(F)(F)F)N=C(c1ccco1)N2,30.1% (active)
11,Cc1ccnc(SC2CC(=O)N(c3ccccc3)C2=O)n1 (centres undefined),16.3% (inactive)
12,C[C@H](NC(=O)[C@@H]1CCCN1C(=O)[C@@H]1CCCN1C(=O)c1ccccc1)c1ccccc1,-24.1% (inactive)
13,Oc1cc2c(cc1O)CN(C(=S)NCCc1ccc(Cl)cc1)CCC2,1.38% (inactive)
14,Cc1ccccc1Cn1nc(C)c(NC(=O)C(F)(F)F)c1C,-5.32% (inactive)
15,CCn1ccnc1CN(C)C(=O)c1cc(COc2ccc(Cl)cc2OC)on1,-6.33% (inactive)
16,CCCN(C(=O)CSc1nnnn1C)c1c(N)n(Cc2ccccc2)c(=O)[nH]c1=O,4.6% (inactive)
17,O=C1c2cccc3c([N+](=O)[O-])ccc(c23)C(=O)N1CC1CCCO1 (centres undefined),24.2% (active)
18,COc1ccc(OC)c(S(=O)(=O)N2CCCC(C(=O)NCCc3ccccc3)C2)c1 (centres undefined),-10.1% (inactive)
19,CCc1nnc(NC(=O)CSc2nc(SC)ns2)s1,-15.7% (inactive)
20,COc1ccc(COCCN2CCN(S(=O)(=O)c3ccccc3)CCC2=O)cc1,-8.23% (inactive)
21,Cc1ccccc1C1=NC(C(F)(F)F)(C(F)(F)F)c2c(n(-c3ccc(F)cc3)c(=O)[nH]c2=O)N1,-9.81% (inactive)
22,CC[C@]12c3[nH]c4ccc(OC)cc4c3CCN1C(=O)C(CC(=O)NCCN1CCOCC1)C[C@@H]2C(=O)N1CCN(C(=O)C2CC2)CC1 (some centres undefined),-4.64% (inactive)
23,CCN(CC)CCN1C(=O)C2C(C(=O)Nc3ccc(Br)cc3)C3C=CC2(O3)C1C(=O)NC1CCCCC1 (centres undefined),-12.1% (inactive)
24,Cc1ccc(NC(=O)CN(C)CC(=O)Nc2cccc(F)c2)cc1[N+](=O)[O-],26.1% (active)

row,SMILES,inhibition
1,COc1ccc(C(=O)COC(=O)Cn2cnc3c2c(=O)n(C)c(=O)n3C)c(OC)c1,-0.99% (inactive)
2,CC(C)(C)n1nnnc1C(c1ccc2ncccc2c1)N1CCSCC1 (centres undefined),-9.5% (inactive)
3,Nc1cccc(S(=O)(=O)Nc2ccc(SC(F)F)cc2)c1,12.1% (inactive)
4,CCOC(=O)c1cnc(SCC(=O)Nc2cccc(OC)c2)nc1N,11.2% (inactive)
5,CCc1ccc(/C=N/NC(=O)c2ccc(OC3CCCC3)cc2)s1,3.77% (inactive)
6,CCc1cc(C(c2ccccc2OC)N2CCOCC2)c(NC(=O)c2ccccc2)s1 (centres undefined),24.8% (active)
7,CN(CCO)Cc1csc2ccc(Br)cc12,-7.65% (inactive)
8,Cc1cc(C)n(CC(=O)Nc2ccc([N+](=O)[O-])cc2)n1,-4.31% (inactive)
9,Cc1c(NC(=O)CSCc2ccccc2)cccc1C(=O)O,-4.2% (inactive)
10,CCOC(=O)C1C(=O)C=C(c2ccc(OC)cc2)CC1c1ccco1 (centres undefined),-9.22% (inactive)
11,Cn1c(=O)[nH]c(=O)c2c1nc(N(CCO)Cc1ccccc1)n2Cc1ccccc1Cl,-11.1% (inactive)
12,COc1ccc(CNC(=O)COC(=O)C(CCSC)N2C(=O)c3ccccc3C2=O)cc1 (centres undefined),-6.61% (inactive)
13,O=C1NC(Cc2ccccc2)c2nc3ccc(Br)cc3c(=O)n2-c2cc3ccccc3cc21 (centres undefined),12.3% (inactive)
14,CC(C)Oc1ccc(S(=O)(=O)N2CCOCC2)cc1NC(=O)C1CSC2(C)CCC(=O)N12 (centres undefined),0.94% (inactive)
15,CCC(C)NC(=O)Cn1nc(C(F)(F)F)c2c1CCC2 (centres undefined),-24.7% (inactive)
16,COc1ccc(N2CCN(C(=S)Nc3ccc(S(N)(=O)=O)cc3)CC2)cc1,-21.9% (inactive)
17,OCCc1ccc(NCCc2ccco2)cc1,29.2% (active)
18,Cc1cc(S(=O)(=O)NCC(C)C)ccc1OCC(=O)NC1CC1,7.62% (inactive)
19,N#Cc1c(N)sc2c1CCN(C(=O)OCc1ccccc1)C2,-19.6% (inactive)
20,Cc1ccccc1C(=O)NCCN=C1NS(=O)(=O)c2ccccc21,27.1% (active)
21,CCC(=O)N1CCc2cc(S(=O)(=O)CCC(=O)N3CCN(c4ccccc4F)CC3)ccc21,-5.31% (inactive)
22,Cc1oc2c(F)c(F)c(F)c(F)c2c1S(=O)(=O)Nc1cccc(C(F)(F)F)c1,27.9% (active)
